# ATXN2 expr inh: Primary qHTS for Inhibitors of ATXN expression. HEK-293 ATXN2-luciferase reporter, luminescence, 24 h. Potency, µM (top dose mostly 57 µM), usual class: inhibitors. 360,000 compounds, 0.72% hits; note: nearly all actives have a fitted effect of over 55% in size
#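 qHTS (up to 57 uM final) was run with 24 h compound exposure of reporter cells at 37 °C. Each well was multiplexed: SteadyGlo luminescence measured ATXN2-luciferase expression after a fluorogenic Gly-Phe-AFC viability readout (25 uM final).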
# USP2a block: qHTS Assay for Inhibitors of Ubiquitin-specific Protease USP2a Using CHOP2 as the Reporter; USP2 core, Ub-CHOP2 coupled fluorogenic reporter, 485/531; Potency, µM (series often up to 38.3 µM), hits mostly inhibitors; 330,000 compounds, 0.01% hits
# Target sequence (O75604 whole entry, looked up): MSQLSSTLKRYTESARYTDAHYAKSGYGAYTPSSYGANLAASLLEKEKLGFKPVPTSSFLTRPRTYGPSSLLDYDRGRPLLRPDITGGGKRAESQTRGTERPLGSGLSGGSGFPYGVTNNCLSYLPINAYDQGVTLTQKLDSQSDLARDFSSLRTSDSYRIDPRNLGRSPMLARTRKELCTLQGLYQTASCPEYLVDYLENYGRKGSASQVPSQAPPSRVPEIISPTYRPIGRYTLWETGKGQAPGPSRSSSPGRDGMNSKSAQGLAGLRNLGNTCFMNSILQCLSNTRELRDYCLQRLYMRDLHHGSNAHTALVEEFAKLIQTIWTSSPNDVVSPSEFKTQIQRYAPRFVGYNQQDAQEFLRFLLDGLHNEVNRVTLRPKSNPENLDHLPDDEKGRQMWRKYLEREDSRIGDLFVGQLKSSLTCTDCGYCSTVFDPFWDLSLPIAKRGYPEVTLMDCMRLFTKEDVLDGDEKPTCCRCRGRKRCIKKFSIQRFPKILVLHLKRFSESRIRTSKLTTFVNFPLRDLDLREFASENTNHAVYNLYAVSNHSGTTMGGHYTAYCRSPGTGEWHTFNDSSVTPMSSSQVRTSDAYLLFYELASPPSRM
#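 USP2 core (10nM final) preincubated 30min RT with compound in 20mM Tris-HCl pH 8.0, 2mM CaCl2, 2mM beta-mercaptoethanol, 0.05% CHAPS; 25nM Ub-CHOP2 plus 25nM reporter substrate added, fluorescence (Ex485/Em531) read after 60min.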
# IL-1B inflam inh: qHTS for Inhibitors of Inflammasome Signaling: IL-1-beta AlphaLISA Primary Screen | THP-1 LPS/ATP IL-1B secretion, AlphaLISA, 16 h; active compounds read low | activity change, % at 57.5 µM | 360,000 compounds, 4.7% hits | AID 743279, 2014; in the data active = activity change below about -50%; inconclusive = mostly about -30% to -49%
#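 THP-1 cells pretreated 1 hr with compounds (up to 57.5 uM final), then stimulated with LPS (250 ng/mL final) plus ATP (1.25 mM final); secreted IL-1B measured by AlphaLISA after 16 hr, decreased signal indicating inhibition.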
# ATXN viability: Viability Counterscreen for Primary qHTS for Inhibitors of ATXN expression | S2 cells (HEK-293 line with an ATXN2-luciferase reporter) viability, CellTiter-Fluor protease fluorescence, 24 h | Potency, µM (doses to about 56.7 µM), actives largely listed as cytotoxic | 400,000 compounds, 0.49% hits; note: nearly all actives have a fitted effect of over 40% in size
# USP1-UAF1 inh: Inhibitors of USP1/UAF1: Primary Screen | Ubiquitin carboxyl-terminal hydrolase 1 (Homo sapiens), O94782 | recombinant USP1/UAF1, Ub-Rhodamine cleavage fluorescence | Potency, µM (top dose mostly 57.1 µM), usual class: inhibitors | 390,000 compounds, 0.23% hits | AID 743255, 2014; note: nearly all actives have a fitted effect of over 60% in size
#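 In this screen, compounds sit with the deubiquitinase complex (1nM) for 15 min at room temperature before Ub-Rho is added at 150nM final. Fluorescence rise is then followed for 6 reads every 60 seconds.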
# Numbers stand for hits; n = inactive; u = inconclusive; x = no result shown. Sampled rows, rich in hits. Any-hit rate of the full collection: about 4.8%. Unless noted, calls come from the whole dose curve; as a rule, active = well fitted curve in the direction sought with a large enough effect; inconclusive = small, poorly fitted or top-dose-only effect, or another doubt; inactive = no such curve, though single readings can be large; an effect the other way counts as inactive or inconclusive.
SMILES,ATXN2 expr inh,USP2a block,IL-1B inflam inh,ATXN viability,USP1-UAF1 inh
CON(c1nc(Cl)nc(N(C)C)n1)S(=O)(=O)c1ccccc1Cl,n,n,n,n,n
COc1ccc(-c2nc(CSCC(=O)N3CCN(C)CC3)c(C)o2)cc1OC,n,n,n,n,n
CCCC(=O)Nc1ccc2nc(SCc3ccc(C)cc3)sc2c1,n,x,x,n,n
OC(CNC1Cc2ccccc2C1)COc1ccc(Cl)cc1 (stereo not drawn),n,n,n,n,n
Cn1nc(C(=O)Nc2ccc(Br)cc2)cc1C(=O)Nc1ccc(Br)cc1,n,n,n,x,n
O=[N+]([O-])c1ccc(/C=N/N=C/c2ccc([N+](=O)[O-])o2)o1,17µM,n,-101,u,n
CC(=O)N1CC(=O)N=C1SCC(=O)Nc1nc(-c2ccccc2)c(-c2ccccc2)s1,n,n,-77,n,n
OC(CNC1CCCc2ccccc21)COc1c(Cl)cccc1Cl (stereo not drawn),u,n,-101.1,n,n
CCOc1ccc(-c2nonc2NC(=O)c2oc3cc(Br)ccc3c2C)cc1,n,x,x,u,n
CCOc1cc(C2C(C(=O)Nc3ccccc3)=C(C)Nc3ncnn32)cc(Br)c1O (stereo not drawn),n,x,x,n,n
CC1CC(C)CN(c2ccc([N+](=O)[O-])nc2)C1 (stereo not drawn),n,n,n,12µM,n
CCC(=O)OCC(=O)C1(OC(=O)CC)[C@H](C)C[C@H]2[C@H]3[C@H]([C@@H](O)C[C@@]21C)[C@@]1(C)C=CC(=O)C=C1C[C@H]3Cl (stereo partly drawn),n,n,-51,n,n
NS(=O)(=O)c1ccc(NC(=O)/C(=C/c2ccncc2)NC(=O)c2ccccc2)cc1,n,n,n,n,n
O=C(COC(=O)c1cc(=O)[nH]c(=O)[nH]1)Nc1cccc(Cl)c1,n,n,n,n,n
CN(C)S(=O)(=O)N1C(=O)c2ccccc2C1=O,x,n,n,n,n
O=C(NC1CCN(Cc2ccccc2)CC1)c1ccccc1,x,n,n,n,n
COc1ccc(OC)c(-c2ccnc(-n3ncc(C(=O)N(C)CCO)c3C3CC3)n2)c1,x,x,x,n,x
COC(=O)C1=C(C)N(Cc2ccccc2)C(=NCCc2c[nH]c3ccccc23)N[C@H]1c1cccc(C(F)(F)F)c1,u,n,-50.3,x,u
Cc1cc(OC(C)C(=O)N2CCN(CCc3ccccn3)CC2)ccc1Cl (stereo not drawn),n,x,x,n,n
O=C(Nc1nnc([C@H]2C[C@H](O)[C@@H](CO)O2)s1)c1ccccc1F,n,x,n,n,x
O=C1/C(=C/c2ccncc2)SC(=S)N1Cc1ccccc1,n,n,-82,n,n
COc1ccc(CNC(=O)COC(=O)/C=C/c2cccc(Cl)c2)cc1,n,n,n,n,n
COc1cc(C(=O)NCCOc2cc(C)ccc2C(C)C)cc(OC)c1OC,n,n,-63,n,u
CCOc1ccc(NC(=O)CC2C(=O)N(c3ccc(C)cc3)C(=O)N2C2CCCCC2)cc1 (stereo not drawn),n,x,x,n,n
Nn1c(Cc2cccc3ccccc23)nnc1SCc1c(Cl)cccc1Cl,n,n,n,n,n
SMILES,ATXN2 expr inh,USP2a block,IL-1B inflam inh,ATXN viability,USP1-UAF1 inh
O=C(NC1CCN(Cc2ccc(Cl)cc2Cl)CC1)c1ccccc1,n,n,-50.1,n,n
CN(c1ccccc1)c1ccc(/C=C(\CCC(=O)O)c2nc3ccccc3s2)cc1[N+](=O)[O-],n,n,n,n,n
CC(C)n1nc(C(=O)NNC(=O)c2ccc(OC(F)F)cc2)c2ccccc2c1=O,x,n,n,x,n
Cc1[nH][nH]c(=O)c1C(c1c(C)[nH][nH]c1=O)c1cn(Cc2ccc(Cl)c(Cl)c2)c2ccccc12,u,n,-98,u,28µM
CC(C)C1CC(CCN)(Cc2ccccc2)CCO1 (stereo not drawn),n,n,-51.8,n,n
COc1cc(/C=C2/SC(=S)N(Cc3ccccc3)C2=O)ccc1O,n,n,-82,u,n
Cc1ccc2nc(-c3cccnc3)c(Nc3ccccc3C)n2c1,n,n,-52,u,n
O=C(Nc1ccc(Cl)c(Cl)c1)c1cccc(S(=O)(=O)NCc2cccnc2)c1,u,n,-82,u,n
Cc1ccc2cccc(OCCCOc3ccccc3F)c2n1,n,n,-56,n,n
COc1ccc(NC(C)=O)cc1CNC(=O)CN1CCOCC1,n,n,n,u,n
N/C(=N\N=Cc1ccc2c(c1)OCO2)NN=Cc1ccc2c(c1)OCO2,n,x,-99,30µM,n
CCOC(=O)CSc1nc(N)c(C#N)c(-c2ccc(OCC)cc2)c1C#N,n,n,n,n,n
Nc1nc(N)c2cc([N+](=O)[O-])ccc2n1,n,x,n,n,n
Cc1ccc(C)c(Cn2nnc3c(=O)[nH]c(C4CCN(S(=O)(=O)c5ccc(S(=O)(=O)N(C)C)cc5)CC4)nc32)c1,n,n,u,n,n
COc1ccc2[nH]c(=O)c(CN(C(=O)c3cccc(Cl)c3)c3cccc(C)c3)cc2c1,n,x,x,n,n
C=CC(C)N1C(=O)S/C(=C\c2ccc(N3CCOCC3)cc2C)C1=O (stereo not drawn),n,n,-77,n,n
COCCN1C(=O)/C(=C/c2ccc(N3CCCC3)cc2)SC1=S,x,u,n,n,5.01µM
COc1cc(CNCc2ccccn2)ccc1OCc1cccc(Cl)c1,n,n,-79.6,n,u
O=C(NCc1ccccc1)/C(=C\c1cccc([N+](=O)[O-])c1)NC(=O)c1ccco1,x,x,n,u,n
O=C(Nc1cccc([N+](=O)[O-])c1)c1ccc2ccccc2c1O,n,n,-63,n,n
O=C(N/N=C/C(Cl)=C/c1ccccc1)c1ccccc1F,n,n,-69,n,u
COc1ccc(N(C)S(=O)(=O)c2ccc3c(c2)NC(=O)CO3)c(OC)c1,n,n,n,n,n
OCCNCc1ccc(OCc2ccc(Cl)cc2Cl)cc1,u,n,-98,u,n
CCC(=O)N(C)/C=C1\Sc2ccccc2C1=O,n,n,n,n,n
Cc1ccc(/C=N/Nc2nncc(-c3ccccc3)n2)o1,n,n,n,n,n
CN(Cc1ccc(OC(F)F)cc1)C(=O)c1cccc(S(=O)(=O)N2CCN(Cc3ccccc3)CC2)c1,u,x,-60,n,n
C/C(=N\NC(=O)Cc1cccn1C)c1ccc2ccccc2c1,n,n,-61,n,n
Fc1ccc(C(CCNCc2ccccn2)c2ccc(Cl)cc2)cc1 (stereo not drawn),n,n,-90,n,n
CC(=O)c1ccc(NC(=O)CN(C)S(=O)(=O)c2cccc3nsnc23)cc1,n,x,x,n,n
CCN(CC)c1ccc(C=C(c2nnnn2-c2ccccc2)c2nnnn2-c2ccccc2)cc1,n,n,n,x,u

# Compound activity from PubChem.
